In the library only some 4.1% were active in any assay of this set; here they are far more common.
hcDAF12 agonist: H. contortus DAF-12 activation, primary screen. AID 652067. 370,000 compounds, 1.4% hits. activation, % at 6.8 µM. HEK293 hcDAF-12 lit1-tk-luc reporter, luminescence; 0% DMSO, 100% Δ7-dafachronic acid;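 active = activation above the mean of all tested compounds plus 3 SD, cut at about 5.5% in these data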;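 note: 100% = response to 3 µM Δ7-dafachronic acid high control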
ssDAF-12 act: S. stercoralis DAF-12 activation, primary screen. activation, % at 6.8 µM. 370,000 compounds, 1% hits. AID 652126. HEK293 ssDAF-12/GRIP1 lit1-tk-luc reporter, luminescence; % of 3 µM dafachronic acid response;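 active = activation above the mean over all tested compounds plus 3 SD, cut at about 0.9% in these data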;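 note: 0% = DMSO-only wells and 100% = 3 µM delta7-dafachronic acid wells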
DAX1 inh-1: NR0B1 (DAX1) inhibition. P51843. HEK293 Gal4-DAX1 luciferase reporter, luminescence. inhibition, % at 6.75 µM. 340,000 compounds, 0.99% hits;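 active = inhibition above the mean over all tested compounds plus 3 SD, cut at about 4.2% in these data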;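 note: 0% = DAX1-transfected cells with DMSO and 100% = empty-vector control cells with DMSO; inhibition shows as a rise in luminescence from relieved DAX1 repression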
Target sequence (P51843 207-470 limits assumed): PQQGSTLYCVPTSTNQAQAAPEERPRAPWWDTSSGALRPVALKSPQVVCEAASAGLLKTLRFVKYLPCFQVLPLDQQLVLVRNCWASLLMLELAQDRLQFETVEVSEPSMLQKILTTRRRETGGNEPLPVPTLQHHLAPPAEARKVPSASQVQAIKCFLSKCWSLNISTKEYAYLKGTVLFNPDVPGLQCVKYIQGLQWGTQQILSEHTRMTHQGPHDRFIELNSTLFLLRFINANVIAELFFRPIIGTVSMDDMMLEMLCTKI
DAX1 inh-2: DAX1 (NR0B1) inhibition, primary screen. 370,000 compounds, 1.1% hits. HEK293T StAR-luciferase reporter, SF-1/DAX-1 repression relief. inhibition, % at 6.8 µM;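 active = inhibition above the mean over all tested compounds plus 3 SD, cut at about 3.6% in these data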;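 note: 0% = DAX-1 cells with DMSO and 100% = cells lacking DAX-1 with DMSO; higher inhibition means more luminescence from relief of DAX-1 repression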
hgDAF-12 ag: hgDAF-12 agonism, primary luciferase screen; HEK293 GAL4-hgDAF12 UAS-luciferase reporter, agonist luminescence; normalized to butyrate control; activation, % at 6.8 µM; 370,000 compounds, 1.8% hits;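 active = activation above a cutoff set at the mean of all screened compounds plus 3 SD, cut at about 10% in these data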;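 note: 0% = DMSO wells and 100% = sodium butyrate wells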
The depositor's hits bear a star; . = not tested or not shown.

SMILES | hcDAF12 agonist | ssDAF-12 act | DAX1 inh-1 | DAX1 inh-2 | hgDAF-12 ag
CCn1ccc(C(=O)Nc2ccc(Cl)cn2)n1 | 2.4 | -0.8 | 2.1 | 4.2* | 8.9
CCN1CCCCC(NC(=O)c2ccc(Cl)cc2Cl)C1=O (configuration not stated) | 1.0 | -0.6 | . | -0.1 | 1.2
COc1cc(/C=C(\C#N)C(=O)Nc2cccc(C(=O)O)c2)ccc1OCc1ccc(C)cc1 | 6.5* | -0.3 | 1.1 | 0.8 | 8.6
O=C(CCc1ccccc1-c1ccccc1CCNC(=O)COCc1ccccc1)NCc1ccccc1 | -0.8 | -1.3 | . | -0.5 | 4.0
C/C(=N/NC(=O)c1ccc(Br)o1)c1cccc(NC(=O)c2ccc(C)o2)c1 | 1.3 | -0.5 | 3.0 | 1.4 | 9.6
O=C(Cc1ccccc1)c1ccc(O)cc1O | -1.9 | -0.8 | 0.2 | -3.1 | 0.8
O=C(N[C@H](C(=O)N1CCC[C@H]1C(=O)NC1CCCC1)C1CCCCC1)c1ccccc1 | -0.3 | -1.3 | . | 1.0 | -0.8
COc1ccc(-n2c(COc3ccccc3)nnc2SCC(=O)Nc2ccccc2-c2ccccc2)cc1 | -3.4 | -1.8 | . | -1.1 | -0.8
CC(C)(C)c1ccc(-c2csc(N3CCC(C(N)=O)CC3)n2)cc1 | -3.3 | -2.2 | . | . | 0.1
Cn1c(=O)c2c(nc(NCC(O)CO)n2CCc2ccccc2)n(C)c1=O (configuration not stated) | 1.0 | -1.2 | 5.4* | -0.2 | 1.6
Nc1c(C(=O)C2CC2)sc2nc(-c3ccccc3)cc(C(F)(F)F)c12 | 1.1 | -1.1 | 0.2 | -0.5 | -0.6
CN(c1ccc(NC(=O)CCc2c[nH]c3ccccc23)cc1)c1ccccn1 | -3.4 | -1.6 | . | -1.3 | -0.1
CCc1ccc2nc(N)sc2c1 | 1.8 | -0.4 | 6.4* | 2.5 | 10.8*
CC(C)C(=O)N1CCC(Oc2cccnc2)CC1 | 0.1 | -1.2 | . | 0.4 | -3.4
CCCCc1nc2cc(C(=O)N3CCC[C@H]3CO)ccc2o1 | 1.6 | -0.4 | 2.5 | 2.0 | 4.0
O=C(O)c1oc2ccc(Br)cc2c1-n1cccc1 | 1.4 | -0.7 | 7.0* | 0.2 | 0.0
Cc1nnc(C)n1N=Cc1ccc(Cl)c([N+](=O)[O-])c1 | -0.1 | -0.9 | . | 0.1 | -2.0
O=C(Nc1ccc(Br)cc1)O[C@@H]1CC[C@@]23CCCN2C(=O)CCC[C@H]3C1 | -3.5 | -1.7 | . | . | 1.7
O=C(C1CCCO1)N1CCc2ccccc21 (configuration not stated) | 5.0 | 1.8* | -0.2 | 1.3 | 2.7
CN(CCOC(=O)c1occ2ccccc12)C1CN(Cc2cn(Cc3ccccc3Cl)nn2)S(=O)(=O)C1 (configuration not stated) | -2.1 | -1.2 | . | -0.1 | 2.3
CCOc1c2ccc(C(=O)NCCc3cccs3)cc2nn1CC | 2.7 | -0.2 | 2.2 | 2.8 | 11.9*
COCCNC(=O)C(=O)NNS(=O)(=O)c1ccc2ccccc2c1 | -0.8 | -0.8 | 0.3 | 0.3 | 0.5
CCCN1C(=O)C(=O)N(CC(=O)c2cc(C)n(C3CC3)c2C)C1=O | 3.4 | -0.8 | 1.5 | 3.8* | 10.0
O=C(COc1ccccc1Cl)NC(=S)N1CCc2ccccc21 | 5.9* | -1.2 | -0.2 | 1.0 | 2.0
CSc1nsc(SCC(=O)Nc2ccc(OC(C)=O)cc2)n1 | 1.4 | -0.5 | 3.1 | 1.6 | 11.0*
SMILES | hcDAF12 agonist | ssDAF-12 act | DAX1 inh-1 | DAX1 inh-2 | hgDAF-12 ag
Cc1[nH]nc(SCC(=O)NC(C)c2ccccc2)c1[N+](=O)[O-] (configuration not stated) | -2.0 | -1.9 | 4.3* | 0.0 | 2.4
O=C(/C=C/c1ccc(Cl)cc1)NC1CC2CCC1C2 (configuration not stated) | -1.1 | -1.0 | -0.1 | 0.8 | 11.4*
CCc1ccccc1-c1cc(C(=O)OC)c2n(c1=O)CCC2 | -0.3 | -1.5 | . | -0.1 | -2.8
CCOCC(=O)Nc1nc2ccc(OCC)cc2s1 | 2.6 | -0.8 | 0.8 | 0.8 | 10.6*
CSc1ccc(-c2nnn(Cc3ccccn3)n2)cc1 | 0.4 | -0.5 | 0.5 | 1.7 | 12.2*
O=C(CSc1nnc(-c2ccncc2)n1Cc1ccco1)Nc1ccccc1Cl | -1.7 | -1.0 | 0.8 | -0.2 | -0.7
O=C(Nc1cccc(Cl)c1)OCCN1CCCC12CCC(c1ccccc1)CC2 (configuration not stated) | -1.7 | -2.0 | . | . | 3.1
Oc1ccc(/C=N/Nc2ncc(Cl)cc2Cl)cc1 | -0.8 | -1.3 | -0.9 | 0.5 | 2.9
c1ccc2sc(-c3csc4c3CCNC4)nc2c1 | 1.9 | -1.5 | . | . | 6.9
O=C(CC(C(=O)O)c1ccc(Cl)cc1Cl)c1ccc(Cl)cc1 (configuration not stated) | 5.9* | -1.1 | 1.3 | 0.0 | 0.2
CCOC(=O)C(=CNNc1c(C)csc1C(=O)OC)C(=O)OCC | 6.3* | -0.4 | 0.5 | -0.4 | -0.8
Cc1ccc(NC(=O)C2OCCc3ccccc32)cc1C (configuration not stated) | 2.5 | -0.8 | 1.9 | 2.2 | 11.0*
O=C(OCC#CCSc1nnc(-c2ccc(Br)cc2)o1)c1cccs1 | 1.4 | 1.0* | 0.1 | 0.1 | 1.2
O=C(Nc1ccc(C2SCCS2)cc1)c1ccccc1 | 4.0 | 1.6* | . | 2.1 | 10.5*
Clc1ccc(-c2nnc(NC3=NCCCCC3)o2)cc1 | 6.1* | 0.0 | -1.7 | 3.6 | 8.3
COC(=O)[C@]12CCCCC=C1N(Cc1ccc(OC)cc1)C(=O)[C@@H]2CC(=O)NCCCCc1ccccc1 | -2.4 | -1.2 | . | -1.1 | 3.2
COc1ccc(/C=C2\SC(=Nc3ccccc3OC)NC2=O)cc1 | -2.9 | -1.6 | 4.3* | -1.4 | 2.1
COc1ccc(-c2nnn(CC(=O)N3CCN(c4ccc(F)cc4)CC3)n2)cc1 | -0.9 | -1.6 | 5.3* | 0.3 | 0.7
COCc1cn(-c2ccc3c(c2)[C@]2(CC(=O)N(C)C2c2ccccc2)C(=O)N3CC(C)C)nn1 (some centres not stated) | 2.2 | 0.1 | . | -0.1 | -2.2
Cn1nc(-c2ccc(Cl)cc2)c2cc(C(=O)N3CCN(c4ccccc4)CC3)sc21 | 5.7* | 0.1 | -0.3 | -0.3 | 2.0
CCCCOc1ccc2c(c1)C(=O)c1cc(O)ccc1-2 | 1.4 | -0.7 | 1.3 | 1.6 | 10.8*
O/N=C/c1ccc2ccccc2n1 | 2.0 | -1.0 | 0.7 | 1.1 | 8.9
O=C1Nc2ccc(F)cc2C12Nc1ccccc1-c1nnc(SCc3ccccc3)nc1O2 (configuration not stated) | 5.6* | -0.6 | 0.2 | -0.1 | -0.3
O=C(CCc1ccccc1)Nc1ccc(F)cc1F | -0.4 | -0.1 | 1.6 | 1.6 | 4.2
COc1ccc(S[C@]2(C(=O)N3CCOCC3)CC(=O)N(C(=O)CCc3ccccc3)[C@@H]2c2ccc(OC)cc2)cc1 | -1.1 | -1.2 | . | -2.0 | 1.6
CCSc1n[nH]c(=O)n1C | 1.2 | -1.3 | . | -0.6 | 1.1
O=C(OCC(=O)c1c[nH]c2ccccc12)c1cccc(S(=O)(=O)N2CCCCCC2)c1 | 1.4 | 1.1* | -1.1 | 0.4 | 0.6
COc1cc(/C=C2/CC(C)OC2=O)c([N+](=O)[O-])cc1OC (configuration not stated) | -2.1 | -1.3 | 4.7* | -0.2 | 1.0
COc1ccccc1N1CCN(S(=O)(=O)c2ccc3c(c2)n(C)c(=O)c(=O)n3C)CC1 | -5.2 | -0.8 | . | -0.6 | -1.9

Screening results (PubChem BioAssay)
